Data on 35 compounds can be found in ChEMBL document CHEMBL4513216, “Probing the Open Global Health Chemical Diversity Library for Multistage-Active Starting Points for Next-Generation Antimalarials” (ACS Infect Dis, 2020).

Each structure is given as a SMILES string. Hit rate of the full screen: of about 69,000 compounds, about 8,600 (12%) showed an effect of 50% or more. For the sample, strong results were picked, then their nearest neighbours and some compounds at random.

The test concerns Plasmodium berghei. Nature of the test: Screen against P. berghei liver stage (PbLuc), transformed with Luciferase, at 10uM. It counts as functional, HepG2. To be noted: tested at 10 uM.
As for `O=C(O)[C@]12CCCN(Cc3ccsc3)C[C@H]1CN(c1ccccn1)C2`, the INHIBITION is 1.48%. Then `CN1CCN(C[C@H]2OC[C@@H]3CCN(C(=O)c4cnccn4)C[C@@H]32)CC1`, with 31.4%; and `Cc1ncccc1CNCC1COC2(CCCCC2)O1` (stereo not given), with 74.9%. Regarding `CN(Cc1ccccc1)c1cnn(CC2COCCO2)c(=O)c1` (stereo not given), the INHIBITION is reported as 28.2%. As to `COc1ccc(CN2Cc3nnn(C)c3C(COCCN(C)C)C2)cc1` (stereo not given), the INHIBITION was 16.4%. As to `CCOC(=O)C1CCN(C(=O)CN2CCCC2c2ccccc2C)CC1` (stereo not given), the INHIBITION amounted to 70.1%.

Consider `CC(C)Cc1noc(C2CCN(C(=O)c3cccs3)CC2)n1`, for which the INHIBITION was determined as 17%.

Regarding `COc1cc(C)nc(N2CCN(C(=O)CCc3ccncc3)CC2)n1`, the INHIBITION was 7.18%.

Regarding `CCc1nc2ccccc2c(=O)n1CC1(O)CCN(CC(=O)OC)CC1`, the INHIBITION is given as 13.5%. For the compound `CCN(CC)C(=O)c1nnsc1-c1ccc(Cl)cc1`, the INHIBITION is given as 33.9%. Turning to `Cc1cc(C(=O)N2Cc3ccccc3OC3(CCOCC3)C2)nc(N)n1`, the INHIBITION was found to be 52.9%. Regarding `Cc1nc(NC2(CN3CCCCC3)CCCCC2)c2cnn(C)c2n1`, the INHIBITION worked out at 40.5%. Then `CC1(C(N)=O)CN(CC2CCOCC2)CCO1` (stereo not given), with 26.3375%; and `CCN(C)Cc1cccc(CNC(=O)CSCc2ccncc2)c1`, with 35.4%. Then `c1cnn(CC2CCCN2Cc2nc(C3CC3)no2)c1` (stereo not given), with 11.4%. Then `Cc1ccoc1C(=O)NC1CCN(Cc2cccc3ccccc23)CC1`, with 56.4%; and `Cc1cnn(CC2CCCCN2C(=O)c2ccc3[nH]c(=O)[nH]c3c2)c1` (stereo not given), with 39.2%.

Turning to `Cc1ccc(NC2CCN(C(=O)c3ccc(C(N)=O)s3)CC2)nn1`, the INHIBITION is reported as 42%. For `O=C(C[C@@H]1COC[C@H]2CN(Cc3ccc(F)cc3)C[C@@H]12)N1CCCCO1`, the INHIBITION was -13.4%. Then `Cc1nnc2n1CCN(Cc1ncc(-c3ccccc3)o1)C2`, with -25.4%; and `CN(CCC(O)c1ccccc1)Cc1nc(-c2ccccc2)no1` (stereo not given), with 62.9%.

As for `CCc1nc(CCNC(=O)Nc2ccc(C(=O)NC)cc2C)cs1`, the INHIBITION is 1.28%. Then `Cc1c(Br)cnn1CCC(=O)N(C)Cc1c(Cl)cnn1C`, with 32.2%.

For the compound `Cc1nc(C)c(S(=O)(=O)NC(=O)c2ccoc2)s1`, the INHIBITION is listed as 64.4%. Take `CN(C(=O)OC(C)(C)C)C1CCN(C(=O)c2ccc(Cl)o2)C1` (stereo not given): the INHIBITION is given as -12.3%. Then `Cc1ccc(Oc2ccc(NC(=O)NCC3CCOC3)cn2)cc1C` (stereo not given), with 58.2%; and `Cc1cnc(CNCc2cn(CCN3CCSCC3)nc2C)cn1`, with 4.68%; and `Cc1c(NC(=O)C(C)N(C)C)c(=O)n(-c2ccccc2)n1C` (stereo not given), with -45.8%. In the case of `O=C(c1cnccn1)N1CCN2C[C@H](OCc3ccccc3F)C[C@H]2C1`, the INHIBITION came out at 59.8%. Then `O=C(COc1coc(CN2CCCCC2)cc1=O)c1ccc(Cl)cc1`, with 38.3%. For `CCn1cc(CN2CCCN(C(=O)CCc3ccncc3)CC2)cn1`, the INHIBITION amounted to 31%.

`O=C(CN1CCC(c2ccnn2CCO)CC1)NCC1CC1`: the INHIBITION is given as 33.3%.

In the case of `Cc1ccc(CN2CCC3(CC2)C(=O)N(CCO)CCN3C)o1`, the INHIBITION amounted to 18.6%. For the compound `Cc1nc(CN2CCOC(Cn3cncn3)C2)nc2ccccc12` (stereo not given), the INHIBITION was found to be 21.1%. Then `Cc1occc1C(=O)N1C[C@@H]2CCCO[C@@H]2[C@H](NC(=O)CC2CC2)C1`, with 62.9%.
